Data as given in PubChem BioAssay.
Active and inactive are the calls of the source.

Key:
[1] = system: Human papillomavirus type 1a protein E7 (residues 44-93); assay: HPV1a E7 fragment binders on microarrays, primary screen, biochemical, small-molecule microarray, residues 44-93, 635 nm fluorescence (AID 1108); conditions: small-molecule microarray binding, fluorescence 635 nm; higher = more signal;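 further: E7 fragment applied at 1 µg/mL in TBST for 1 h at 4 C; score combines spot fluorescence with its signal to noise ratio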
[2] = modulators of HCV replicon luciferase signal, primary screen, HCV replication inhibitor project, Huh7 cells, luciferase reporter (AID 1109); conditions: 48 h, higher = more signal;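 further: huh7 hepatoma cells harbouring a luciferase neomycin HCV replicon reporter; luciferase luminescence as measure of HCV replicon replication; test concentration not given here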
[3] = molecular target: Left-right determination factor 2 (Homo sapiens) (UniProt O00292); assay: LEFTY2 binders on small-molecule microarrays, primary screen, biochemical, small-molecule microarray, 635 nm fluorescence scan (AID 1110); conditions: LEFTY2 binding, higher = more signal
[4] = molecular target: Calmodulin-1 (Homo sapiens) (UniProt P0DP23); assay: CALM1 binders on microarrays, EGTA buffer, profiling panel, biochemical, small-molecule microarray, Cy5-labelled CALM1 (AID 1111); conditions: Cy5-CALM1 binding fluorescence, higher = more signal;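 further: labelled calmodulin applied in Tris saline Tween buffer holding calcium plus EGTA and DTT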
[5] = molecular target: Calmodulin-1 (Homo sapiens) (UniProt P0DP23); assay: calcium-bound CALM1 binders on microarrays, profiling panel, artefact control for SMM control-protein annotation, biochemical, small-molecule microarray, Cy5-labelled CALM1, plus calcium (AID 1112); conditions: Cy5-CALM1 binding fluorescence, higher = more signal;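 further: score merges spot fluorescence with signal to noise from triplicate slides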
[6] = small-molecule microarray binders of probe aWnt5a, primary screen, biochemical, biotinylated probe, 635/667 nm fluorescence (AID 1113); conditions: higher = more signal;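 further: score merges 667 nm fluorescence intensity with signal-to-noise per printed feature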
[7] = small-molecule microarray binders of probe aShh, primary screen, biochemical, biotinylated probe, 635/667 nm fluorescence (AID 1114); conditions: higher = more signal;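 further: probe is biotin-labelled aShh protein from a stem cell growth factor screen; measures binding of labelled protein to compounds printed on the slide; score merges feature fluorescence at 667 nm with signal-to-noise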
[8] = small-molecule microarray binders of probe aNog, primary screen, biochemical, biotinylated probe, 635/667 nm fluorescence (AID 1115); conditions: higher = more signal;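 further: probe is biotinylated aNog protein used at 0.15 µg/mL for 1 h at 4 C; z-score combines 667 nm fluorescence of each spot with its signal to noise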
[9] = molecular target: Torsin-1A-interacting protein 1 (Homo sapiens) (UniProt Q5JTV8); assay: LAP1 binders from COS7 cell lysate, primary screen, small-molecule microarray, 635/667 nm fluorescence (AID 1116); conditions: COS7-hLAP1 lysate binding, 635 nm fluorescence, higher = more signal
[10] = molecular target: Alpha-bungarotoxin (Bungarus multicinctus) (UniProt P60615); assay: alpha-bungarotoxin binders on microarray, profiling panel, artefact control for SMM control protein annotation, biochemical, small-molecule microarray, Alexa647 label, 635/667 nm fluorescence (AID 1117); conditions: alpha-BTX-A647 binding fluorescence, higher = more signal
Albumin (Bos taurus) = Albumin (Bos taurus) (UniProt P02769); assay: bovine serum albumin binders on microarray, profiling panel, artefact control for SMM control protein annotation, biochemical, small-molecule microarray, Alexa647 label, 635/667 nm fluorescence (AID 1118); conditions: BSA-A647 binding, fluorescence 635 nm, higher = more signal;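 further: score merges 667 nm emission intensity and signal-to-noise per printed compound spot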
[11] = small-molecule microarray binders of probe aXIP, primary screen, biochemical, NeuroSMM set, 635/667 nm fluorescence (AID 1119); conditions: higher = more signal, called active from +8 up or from −8 down;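 further: probe is the protein aXip251-270 applied at 1 µg/mL to compound-printed slides; binding of probe to printed compounds measured as 667 nm fluorescence plus signal to noise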
[12] = small-molecule binders of probe aNOTCH3, primary screen, biochemical, small-molecule microarray, 635/667 nm fluorescence (AID 1120); conditions: higher = more signal;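 further: probe is a biotin-tagged antibody raised against NOTCH3 rather than NOTCH3 protein; score merges spot fluorescence near 667 nm with spot signal to noise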
[13] = small-molecule binders of probe aNOTCH2, primary screen, biochemical, small-molecule microarray, 635/667 nm fluorescence (AID 1121); conditions: higher = more signal;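 further: score merges feature fluorescence read at 667 nm with its signal to noise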
[14] = molecular target: Carbonic anhydrase 2 (Homo sapiens) (UniProt P00918); assay: CAII small-molecule binders, profiling panel, biochemical, small-molecule microarray, Alexa647-labelled CAII (AID 1122); conditions: CAII-A647 binding fluorescence, higher = more signal
[15] = COS7 lysate on small-molecule microarray, probe aHis, 635 nm (AID 1123); conditions: COS7 cell lysate, fluorescence, higher = more signal;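 further: z-score combines 667nm fluorescence intensity with signal-to-noise per printed compound spot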
[16] = compound binding in COS7 lysate, probe aLAP1, primary screen, cell lysate, small-molecule microarray (AID 1124); conditions: probe aLAP1, fluorescence, higher = more signal;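 further: lysate comes from COS7 cells expressing LAP1 and is applied at 0.3 µg/mL; score merges spot fluorescence near 667 nm with signal-to-noise over triplicate slides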
Sam68 (KHDRBS1) = assay: Sam68 small-molecule binders, primary screen, biochemical, small-molecule microarray, 635 nm fluorescence (AID 1125); conditions: small-molecule microarray binding, higher = more signal;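 further: score merges 667 nm channel intensity with signal to noise over triplicate slides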
[17] = system: Chordin-like protein 2 (CHRDL2); assay: CHRDL2 small-molecule binders, primary screen, biochemical, small-molecule microarray, 635 nm fluorescence (AID 1126); conditions: small-molecule microarray binding, fluorescence 635 nm; higher = more signal;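 further: printed compound slides probed with Chrdl2 protein at 4 µg/mL for 1 h at 4 C; score merges 667 nm emission intensity with signal to noise over three replicate slides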
[18] = molecular target: Concanavalin-A (Canavalia ensiformis) (UniProt P02866); assay: ConA small-molecule binders, primary screen, artefact control for SMM control protein annotation, biochemical, small-molecule microarray, Alexa647 label, 635 nm (AID 1127); conditions: ConA-A647 binding fluorescence, higher = more signal;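 further: z combines 667 nm emission intensity with signal-to-noise across three replicate slides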
Chain of Concanavalin-A (Canavalia ensiformis) (P02866 whole entry, looked up): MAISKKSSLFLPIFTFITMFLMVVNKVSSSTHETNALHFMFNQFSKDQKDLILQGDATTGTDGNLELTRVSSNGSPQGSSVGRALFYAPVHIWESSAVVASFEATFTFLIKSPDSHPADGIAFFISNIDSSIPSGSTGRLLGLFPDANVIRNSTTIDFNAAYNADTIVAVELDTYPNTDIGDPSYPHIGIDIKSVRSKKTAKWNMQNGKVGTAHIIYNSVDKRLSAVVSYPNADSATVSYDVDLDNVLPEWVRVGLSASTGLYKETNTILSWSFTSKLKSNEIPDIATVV

Chain of Alpha-bungarotoxin (Bungarus multicinctus) (P60615 whole entry, looked up): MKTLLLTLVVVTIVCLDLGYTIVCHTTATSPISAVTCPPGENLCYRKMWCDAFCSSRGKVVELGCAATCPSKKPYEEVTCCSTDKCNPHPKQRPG
Chain of Albumin (Bos taurus) (P02769 whole entry, looked up): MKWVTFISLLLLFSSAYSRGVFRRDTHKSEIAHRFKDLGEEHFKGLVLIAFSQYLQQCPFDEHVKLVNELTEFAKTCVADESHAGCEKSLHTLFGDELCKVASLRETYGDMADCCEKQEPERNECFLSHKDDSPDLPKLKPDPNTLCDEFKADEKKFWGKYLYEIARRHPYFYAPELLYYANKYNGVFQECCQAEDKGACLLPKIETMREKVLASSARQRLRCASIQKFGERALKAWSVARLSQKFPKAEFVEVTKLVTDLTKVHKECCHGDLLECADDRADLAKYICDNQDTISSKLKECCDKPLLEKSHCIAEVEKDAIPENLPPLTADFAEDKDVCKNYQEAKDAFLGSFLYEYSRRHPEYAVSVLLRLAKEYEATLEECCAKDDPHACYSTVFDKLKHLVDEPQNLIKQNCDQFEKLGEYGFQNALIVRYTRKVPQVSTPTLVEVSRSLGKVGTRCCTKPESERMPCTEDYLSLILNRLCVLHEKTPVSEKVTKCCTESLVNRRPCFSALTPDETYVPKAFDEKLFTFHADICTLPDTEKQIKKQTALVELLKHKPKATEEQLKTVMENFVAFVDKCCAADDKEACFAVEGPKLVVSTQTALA
Chain of Left-right determination factor 2 (Homo sapiens) (O00292 whole entry, looked up): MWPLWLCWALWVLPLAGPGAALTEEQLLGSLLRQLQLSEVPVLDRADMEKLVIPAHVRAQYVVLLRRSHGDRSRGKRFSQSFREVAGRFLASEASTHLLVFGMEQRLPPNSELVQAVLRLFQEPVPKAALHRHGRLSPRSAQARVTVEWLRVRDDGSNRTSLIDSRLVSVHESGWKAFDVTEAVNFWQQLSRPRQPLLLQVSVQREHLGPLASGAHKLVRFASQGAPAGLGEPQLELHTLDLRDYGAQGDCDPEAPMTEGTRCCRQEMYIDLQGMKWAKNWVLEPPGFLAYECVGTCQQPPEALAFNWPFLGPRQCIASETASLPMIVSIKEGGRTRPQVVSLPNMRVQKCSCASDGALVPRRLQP
Chain of Torsin-1A-interacting protein 1 (Homo sapiens) (Q5JTV8 whole entry, looked up): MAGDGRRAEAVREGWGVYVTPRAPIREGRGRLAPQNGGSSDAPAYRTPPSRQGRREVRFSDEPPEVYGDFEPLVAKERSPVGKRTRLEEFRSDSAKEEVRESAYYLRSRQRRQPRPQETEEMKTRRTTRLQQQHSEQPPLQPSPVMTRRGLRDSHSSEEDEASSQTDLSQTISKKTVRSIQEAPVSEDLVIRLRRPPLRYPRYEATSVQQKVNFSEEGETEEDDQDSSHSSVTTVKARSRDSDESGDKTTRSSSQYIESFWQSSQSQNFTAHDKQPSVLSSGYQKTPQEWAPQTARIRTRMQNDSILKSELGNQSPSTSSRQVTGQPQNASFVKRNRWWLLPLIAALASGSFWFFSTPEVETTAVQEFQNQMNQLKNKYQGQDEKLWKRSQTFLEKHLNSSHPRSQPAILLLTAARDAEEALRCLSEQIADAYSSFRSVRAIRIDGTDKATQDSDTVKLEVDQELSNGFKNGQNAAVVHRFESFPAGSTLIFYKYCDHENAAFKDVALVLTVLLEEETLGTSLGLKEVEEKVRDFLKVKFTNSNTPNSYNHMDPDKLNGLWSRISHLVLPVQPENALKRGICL

| SMILES | composite z-score [1] | z-score [2] | composite z-score [3] | composite z-score [4] | composite z-score [5] | composite z-score [6] | composite z-score [7] | composite z-score [8] | composite z-score [9] | composite z-score [10] | composite z-score (Albumin (Bos taurus)) | composite Z-score [11] | composite z-score [12] | composite z-score [13] | composite z-score [14] | composite z-score [15] | composite z-score [16] | composite z-score (Sam68 (KHDRBS1)) | composite z-score [17] | composite z-score [18] |
| --- | --- | --- | --- | --- | --- | --- | --- | --- | --- | --- | --- | --- | --- | --- | --- | --- | --- | --- | --- | --- |
| CCCCC(O)C1C=CC2C(=O)N(c3ccccc3)C(=O)C2N1Nc1ccc(C(C)C)cc1 (stereo not given) | 1.41 | 0.318 | 0.154 | 1.25 | 0.304 | 0.0974 | 0.0875 | -0.503 | -0.236 | 1.06 | 0.898 | -0.535 (inactive) | 0.315 | -0.0073 | 0.712 | 2.85 | 0.201 | 1.32 | -0.408 | 1.07 |
| COc1ccc(NC(=O)O[C@H]2[C@H](OC(=O)Nc3ccccc3)[C@H](OC(=O)Nc3ccccc3)[C@@H](OC)O[C@@H]2CO)cc1 | 1.25 | -2.76 | 0.249 | 0.692 | -0.17 | 0.161 | 0.163 | -0.413 | 0.634 | 1.12 | 0.693 | 1.58 (inactive) | 0.861 | 0.28 | 0.703 | 2.87 | 0.197 | 1.31 | 0.181 | 0.946 |
| COc1cccc(/C=C/C=O)c1 | 0.105 | -0.56 | 0.402 | 0.0577 | -0.363 | 0.185 | 0.218 | -0.354 | 0.185 | -0.124 | 0.865 | -0.245 (inactive) | 0.147 | 0.142 | -0.124 | 0.155 | -0.12 | -0.146 | 0.552 | -0.52 |
| COc1ccc([Si](C)(C)[C@@H]2[C@@H](CC(=O)N3Cc4ccccc4C[C@H]3CO)O[C@]3(C(=O)N(C)c4ccccc43)[C@H]2C)cc1 | 0.215 | -4.84 | 0.812 | 0.617 | -0.0353 | 0.0102 | 0.123 | -0.0692 | 0.907 | 0.794 | 0.63 | 1.22 (inactive) | 0.215 | 0.014 | 0.723 | 0.475 | -0.0284 | 1.3 | 1.13 | 1.17 |
| CCOc1cc(C(O)C2C=CC3C(=O)N(C)C(=O)C3N2Nc2ccccc2)ccc1O (stereo not given) | 1.24 | -0.146 | 0.0031 | 0.796 | -0.211 | -0.0165 | -0.155 | -0.145 | 1.92 | 0.848 | 1.04 | 0.765 (inactive) | 0.194 | 0.0931 | 0.827 | 1.28 | -0.438 | 1.22 | 0.0675 | 0.947 |
| COc1ccc(C(O)C2C=CC3C(=O)N(c4ccccc4)C(=O)C3N2Nc2ccc([N+](=O)[O-])cc2)cc1 (stereo not given) | 0.487 | -0.925 | -0.425 | 1.45 | 0.622 | 0.315 | 0.109 | -0.064 | 1.66 | 1.32 | 0.968 | 1.19 (inactive) | 0.84 | 0.495 | 0.637 | 2.86 | 0.64 | 1.31 | -0.936 | 0.989 |
| COc1ccc([Si](C)(C)[C@H]2[C@H](CCn3cc([C@H](O)c4ccccc4)nn3)O[C@@]3(C(=O)N(Cc4ccc(N5C(=O)c6cccc7cccc5c67)cc4)c4ccccc43)[C@@H]2C)cc1 | 0.0891 | -2.6 | -0.638 | 0.103 | 0.0758 | -0.131 | -0.154 | -0.0065 | 0.112 | 0.0628 | -0.601 | 0.389 (inactive) | -0.165 | -0.14 | 0.193 | 0.769 | 0.838 | 0.131 | -0.803 | 0.115 |
| CC(c1ccccc1)C(O)C1C=CC2C(=O)N(c3ccccc3)C(=O)C2N1Nc1ccc([N+](=O)[O-])cc1 (stereo not given) | 1.46 | -0.0504 | 0.365 | 0.93 | 0.328 | -0.001 | -0.0146 | 0.457 | 0.464 | 1.53 | 0.903 | -0.122 (inactive) | 0.158 | -0.0211 | 0.526 | 2.95 | 0.0001 | 1.05 | -0.661 | 1.12 |
| COc1ccc([Si](C)(C)[C@H]2[C@H](CC(=O)N(CCO)Cc3ccccc3)O[C@@]3(C(=O)N(Cc4cccc(N5CCOC5=O)c4)c4ccccc43)[C@@H]2C)cc1 | 0.671 | -4.06 | 0.498 | 0.107 | -0.48 | -0.154 | -0.147 | -0.318 | 0.0843 | 0.429 | -0.255 | 0.897 (inactive) | -0.0288 | -0.104 | 0.591 | 1.1 | 0.735 | 1.3 | 0.623 | 0.995 |
